# Experimental data: PubChem BioAssay AID1508600 (Functional Genomics Laboratory (NCATS/FGL), 2020)
# The whole screen tested about 53,000 sequences, of which about 3,700 (7%) were called active.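 Rule for the calls: active = gene knockdowns whose robust z-score for IL-1 alpha signal is at least 2 or at most -2, so actives lie on both sides; inactive = the rest.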 The entries come from a sample that favours actives as a whole.
# Test: Components of the Cytosolic LPS Sensing Pathway: Gene Identification via Genome-wide siRNA Screen;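 note: robust z of the log signal after scaling to non-targeting control siRNA wells of the plate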
# Conditions: RAW264.7 macrophages, IL-1a HTRF, actives lie on both sides, screened at 100 nM (by protocol), cells primed 5 h with Pam3CSK4 first
# How it was run: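 Mouse macrophage line RAW264.7 is transfected with siRNA (100 nM final), grown 48h, primed with TLR ligand Pam3CSK4 5 h and given intracellular LipidA 24 h. IL-1a in supernatant is read by HTRF and viability by luminescence.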
row,Sequence,z-score
1,GGAAAGCUUCAGAAUCUAATT against Bckdk,-0.365 (inactive)
2,CAUUGGUAUUGCCAAGGCATT against Olfr1330,0.373 (inactive)
3,GCUUCAUGAUGAAUCACCUTT against Otulinl,-2.1 (active)
4,GCCACAAUGGGCAGUCUUATT against Kcp,0.0139 (inactive)
5,CGCGUAUCUGACCAGGUCATT against Ermard,0.889 (inactive)
6,GGAUUGUGCAGAGCAUCUGTT against Card14,-1.45 (inactive)
7,GUACGUCAAGAGCCUGCGUTT against Fam110a,-2.65 (active)
8,GGUUGUAACAAACAUACUCTT against Sstr4,2.99 (active)
9,GGAUUCAUCAUCUACCCGGTT against C1ql4,-1.08 (inactive)
10,GCCGCUAUCGUCUUUAUCATT against Ptk7,0.00632 (inactive)
11,GGAUUAUCAUGGUUUGAUCTT against Elp4,0.938 (inactive)
12,CCUGUAUGGAGUAAUGGAATT against Eif4ebp3,0.13 (inactive)
13,GGCAUCUGAGUGAUAUAAATT against Dcps,0.109 (inactive)
14,GGAGUCCUAAAGAGUUCUATT against Slc11a1,0.723 (inactive)
15,GGCAUAUUGUUUCAUUUUGTT against Rlbp1,-1.19 (inactive)
16,CCUACCACAUGGAUGAGUATT against Accs,0.525 (inactive)
17,CCAAUGAUUUCCUGCUAAATT against Lst1,3.21 (active)
18,GGAUUCCUGUUAAAAGUCUTT against Azin1,-0.152 (inactive)
19,GGAAGAGAGAUUCCUAUAGTT against Sec11a,-2.03 (active)
20,GCAGAUCAGUUGGUACAAGTT against Acss3,0.0616 (inactive)
21,GGAAAUCAGCUGAAUUACUTT against Dicer1,1.07 (inactive)
22,GGUUCAAUUCAAGUCUUUATT against Olfr195,0.339 (inactive)

row,Sequence,z-score
1,GGAGGGCAUCCUCUUCAAATT against Drc3,0.312 (inactive)
2,GGCUUCGUAGCUUUACAAATT against Abca6,-0.846 (inactive)
3,GGCAGGUAUGGAUGUAUUGTT against Renbp,-1.72 (inactive)
4,GGUCUUUUCUAUUAUGGGATT against Strc,1.22 (inactive)
5,GGAGAAAUUCUUCAAUGAGTT against Syt2,-0.19 (inactive)
6,GGAUUUGGAGCAGGUGGAUTT against Avpr1b,-0.97 (inactive)
7,CCUAUGAGUCUUACGUGAATT against Cyp4x1,0.693 (inactive)
8,GCCCAAAAAGUGCUUGCUGTT against Tmem215,-1.76 (inactive)
9,CCGUACAUCGAGAAAUACATT against Hal,2.36 (active)
10,CCAACAAUGUUUAAAGGAUTT against Olfr476,-0.32 (inactive)
11,GGGUCAUGAAACCUACCUUTT against Hikeshi,0.182 (inactive)
12,GGGCCUCUUCCUUAAGCAUTT against Snx8,-0.382 (inactive)
13,GGUGGAGUCUGAACUUAAUTT against Nfatc4,-0.0623 (inactive)
14,GGAACACGAAUCAUUUAUGTT against Eif4ebp2,0.351 (inactive)
15,GGACAUUCCUGAACAUAAUTT against Pcdha3,-1.17 (inactive)
16,GGAUGAGAAGAAAGAAGAUTT against Srrt,-1.36 (inactive)
17,GCGGUUCUAAGGAUACCGATT against Txndc17,2.52 (active)
18,CGAGAAUUACAGACACUUGTT against Noc4l,0.962 (inactive)
19,GCGAGUGCUUGGCUAUUAUTT against Ckap2,-0.234 (inactive)
20,GGCAGCUUAGCUGUUCGUCTT against Socs4,-0.664 (inactive)
21,GCAUUUGUGGCCUAUGCUCTT against Naprt,-2.16 (active)
22,GGACAUUUAUCCCAUGACATT against Coro2b,0.814 (inactive)

row,Sequence,z-score
1,GGUUUAAUUCUUGUCUUGUTT against Pvt1,-0.928 (inactive)
2,GCUCAGCAGGAAAUAACAGTT against Ccdc90b,-2.06 (active)
3,GGGAAUGCUUAUGUAGGCATT against Aldh3b1,-1.03 (inactive)
4,CCAUCUUGGGUUCUGGUCATT against Zc3h4,-0.204 (inactive)
5,GAAGCAGGCCUGGGAUCUUTT against Vmn1r41,2.01 (active)
6,GGGUGGACCUUCGGAAUUATT against Mrpl23,1.52 (inactive)
7,GGCAAACAAAUGGUUUGUUTT against Zfp324,-0.544 (inactive)
8,GGAUCUUGAAGCCAAAUACTT against Ccdc127,2.56 (active)
9,GGGUCUACCACAUGUACAUTT against Slc16a6,2.23 (active)
10,GCGAGUGACACAUCUUCUCTT against Klhl7,0.467 (inactive)
11,GGUGAUGAUCCCAUGGGUUTT against Ube2g2,-0.289 (inactive)
12,GCACUUUAAUCUGGCUACCTT against Dnmt3b,-0.78 (inactive)
13,GGACCAGUUACUUUAACAUTT against Pkdrej,0.555 (inactive)
14,GGUGUUAGCGAAAUGCUCATT against Prl7b1,-0.875 (inactive)
15,GCGGCUAAUUCGUUCUUUCTT against Atp8a1,0.708 (inactive)
16,GGUGGAAUAUUUCAUGGACTT against Csnk2a1,3.43 (active)
17,GGCAGAGCUAGAUCAAAUUTT against Retreg1,3.58 (active)
18,CCGACCCAAUUAAUGAUCATT against Tlcd2,-1.12 (inactive)
19,GGAAUAACAGCCUUGUAUUTT against Slc25a15,-0.145 (inactive)
20,CCCUAAGCUCUGUUCCCAGTT against Olfr371,-0.561 (inactive)
21,CCUUUUGUUUUACCUACUCTT against Tbx22,2.32 (active)
22,GGGCUCACUCUGUCUCUACTT against Rpp25l,-0.378 (inactive)

row,Sequence,z-score
1,GCAUAUGACACCGUAUCAGTT against Gprc5d,0.914 (inactive)
2,GGGAAAAUUCCAGAAUUGUTT against Serpinb9c,-1.37 (inactive)
3,GGUGCAUGUCUUCAUCCACTT against Rnase12,3.04 (active)
4,GGUAUUUUGAUGUUGGACUTT against Hhat,0.989 (inactive)
5,GGGUGAAUUUCCACCUUAUTT against Sgce,-0.521 (inactive)
6,GCCAGAUCAUUGUAUCAAUTT against Tmx3,1.27 (inactive)
7,CCGAGAACCUUAAACUCCCTT against Sowahc,0.161 (inactive)
8,GGUGGUAACCAAUCAUUACTT against Cd200r1,-0.296 (inactive)
9,GGAAGGAGGACAGAGGAAUTT against Tmem19,2.34 (active)
10,UUGUUCAAGAGCUAGAGAUTT against Atg2a,0.811 (inactive)
11,GUCAUCAUGAACCAAGAGATT against Olfr713,-2.18 (active)
12,GCUGAGGCAAUUUCAACUUTT against Ctla4,0.169 (inactive)
13,GGUCUUCGAAACACAGCUGTT against Exoc3l2,-0.402 (inactive)
14,UGAUAUUUGGUGUAUUCAGTT against Olfr972,-2.06 (active)
15,CCUCUACUCAAGUUUACUUTT against Casq2,0.417 (inactive)
16,GCGAGCAUGAAGUUAGUAATT against C230029F24Rik,0.914 (inactive)
17,GGAUGUUAUUCGCCACGCGTT against Zfp335,-0.134 (inactive)
18,GGAGGUUUUUUUGUUUUGUTT against Serpinb13,-0.614 (inactive)
19,GGGUACCUACAUAGACAAGTT against Rps11,0.0651 (inactive)
20,GGAAGUUGGUUAUACUCGUTT against Lins1,0.822 (inactive)
21,GGUGGAAGGCUUUUUCUACTT against Olfr1104,1.63 (inactive)
22,GCUGAUAAGGAGGUACCAUTT against Igf2r,0.916 (inactive)

row,Sequence,z-score
1,GCAGAAGUUAAGAUGCAUATT against Usf1,2.02 (active)
2,CCAAAAAAUCCUAUACUCUTT against Cdh8,1.42 (inactive)
3,GCACCUCUACACUUUAGAUTT against Rack1,-0.0792 (inactive)
4,GCGAUUGUCAUUCUCUUUUTT against Jak3,0.711 (inactive)
5,CGAGUAUCCCGUCAAGUUGTT against 6820408C15Rik,-0.699 (inactive)
6,GGAUGAAGGAACUAAAUAUTT against Cog3,-2.15 (active)
7,GCCUUCUGAGAUAGUAGAUTT against Zcchc17,0.756 (inactive)
8,GGUUUUGUCCAGAAGAAUATT against Kl,-0.574 (inactive)
9,GGCAAAACAACUUUAUUCCTT against Ucp2,1.14 (inactive)
10,GCGACAAAGCUCGUUAUGATT against Hmgb2,-2.3 (active)
11,GCUGCUCUGCUAUAAGUAUTT against Kptn,-0.269 (inactive)
12,GGCGGAACACAUGACUAGGTT against Ilf3,0.189 (inactive)
13,GGAUUUUUACAGAGACAUGTT against Actr6,-0.821 (inactive)
14,CGUUCAUAUAGAGAACUGUTT against Naip1,0.699 (inactive)
15,CGGUCUAAAUUUCCGGUCATT against Elane,-0.205 (inactive)
16,GGGCUGACUAUUAUUUCAGTT against Cysltr2,-0.107 (inactive)
17,CGCACUUUGGCUUGUAAUUTT against Smad6,0.327 (inactive)
18,GGCCAUCAAGGUCUUUUCUTT against Washc1,-1.34 (inactive)
19,GGAGGUACCACAAAAGGCATT against Kif2c,0.0217 (inactive)
20,GCAAACUAUUUGUCUGGUGTT against Ripk1,0.7 (inactive)
